Compound activity deposited in PubChem by National Center for Advancing Translational Sciences (NCATS).
FLuc modulator = inhibits or activates purified firefly luciferase, miR-21 counter-screen; P08659; purified FLuc, Km substrates, luminescence inhibition; Potency, µM (titrated, usually from 57.5 µM), usual class: inhibitors; 6.9% of 360,000 active; AID 588342; further: nearly all actives have a fitted effect of over 55% in size
Target sequence (P08659 whole entry, looked up): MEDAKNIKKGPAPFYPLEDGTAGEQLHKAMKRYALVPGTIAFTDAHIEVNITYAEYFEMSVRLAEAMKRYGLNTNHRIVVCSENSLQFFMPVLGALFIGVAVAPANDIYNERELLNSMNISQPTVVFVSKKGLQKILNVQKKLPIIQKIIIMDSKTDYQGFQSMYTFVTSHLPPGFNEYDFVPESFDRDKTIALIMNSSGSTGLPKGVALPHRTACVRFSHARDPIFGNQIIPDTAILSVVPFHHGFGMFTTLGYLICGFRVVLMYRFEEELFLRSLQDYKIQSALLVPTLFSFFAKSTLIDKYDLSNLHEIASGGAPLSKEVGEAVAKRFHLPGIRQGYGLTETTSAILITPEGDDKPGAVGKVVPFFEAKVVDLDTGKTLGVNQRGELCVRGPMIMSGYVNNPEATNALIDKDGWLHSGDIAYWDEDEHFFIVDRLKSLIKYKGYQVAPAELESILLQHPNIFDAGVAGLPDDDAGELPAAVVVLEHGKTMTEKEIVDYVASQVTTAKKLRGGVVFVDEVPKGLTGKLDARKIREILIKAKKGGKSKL
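Biochemical qHTS of compounds, final roughly 60 µM downward over six points, against 10 nM purified firefly luciferase using Km concentrations of substrates (10 uM D-luciferin, 10 uM ATP) in Tris acetate pH 7.5 buffer; luminescence output.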
Luc counter = Kinase-Glo luciferase inhibition (counter-screen). Potency, µM (doses to about 38.3 µM), hits mostly inhibitors. AID 1379. Kinase-Glo luciferase, ATP luminescence, 8 min. 0.28% of 200,000 active. Q27757; further: nearly all actives have a fitted effect of over 60% in size
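Kinase-Glo luciferase light output from ATP and luciferin was measured with 10 uM ATP, within the enzyme's linear range. Buffer: 50 mM imidazole pH 7.2, 50 mM KCl, 7 mM MgCl2, 0.01% Tween 20, 0.05% BSA; luminescence read after 8 min at ambient temperature.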
ELG1 genotoxic = genotoxicity induction in ELG1-luciferase HEK293T cells; Potency, µM (titrated, usually from 46 µM), usual class: activators; 1.3% of 330,000 active; HEK293T ELG1-luciferase reporter, luminescence, 16 h; further: nearly all actives have a fitted effect of over 60% in size
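ELG1-luciferase HEK293T cells, 2,000/well; compound pinned in; 16 hr, 37 °C, 5% CO2; ONE-Glo, 30 min RT; luminescence on CCD imager.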
SMN2 splice enh = increases expression of the SMN2 splice variant; HEK293 SMN2-luciferase splicing reporter, luminescence, 30-36 h; Potency, µM (series often up to 46.1 µM), usual class: activators; 2.8% of 210,000 active; AID 1458; further: nearly all actives have a fitted effect of over 55% in size
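qHTS luciferase splicing reporter: luminescence rises when SMN2 exon 7 is included in transfected HEK293 cells. Compound exposure lasted 30-36 h at 37C, with 4.5 mM final sodium butyrate as control, followed by a ONE-Glo read.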
Rab9 promoter act = activates the Rab9 promoter; Potency, µM (titrated, usually from 9.22 µM), actives largely listed as activators; AID 485297; 2.8% of 320,000 active; Huh7 Rab9 promoter-luciferase reporter, luminescence, 24 h; further: nearly all actives have a fitted effect of over 60% in size
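Stable Rab9-luc Huh7, 1500 cells/well, 2 h settle; cmpd in DMSO, 24 h, 37 °C/5% CO2; luciferase reagent 10 min RT; luminescence.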
NPC1 promoter act = activators of NPC1 promoter. Huh7 NPC1 promoter luciferase reporter, 24 h. Potency, µM (titrated, usually from 9.22 µM), most hits filed as activators. 2.4% of 320,000 active. AID 485313; further: nearly all actives have a fitted effect of over 60% in size
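Readout is luciferase luminescence, reflecting NPC1 promoter activation in stably transfected Huh7 cells after 24 h compound exposure at 37 °C in reduced-serum medium with 10% FBS.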
Hits are given with their value; – = inactive; ? = inconclusive; · = not tested or not shown; [ ] = remark or other dose. The list is not random: actives were taken first. Their share in the collection is about 7.5%. The call rests on the fitted dose curve; in most records, active means well fitted curve in the direction sought with a large enough effect; inconclusive means small, poorly fitted or top-dose-only effect, or another doubt; inactive means no such curve, though single readings can be large; an effect the other way counts as inactive or inconclusive.

SMILES	FLuc modulator	Luc counter	ELG1 genotoxic	SMN2 splice enh	Rab9 promoter act	NPC1 promoter act
CC(=O)Nc1cccc(-c2cn3ccc(C)cc3n2)c1	4.3µM	–	?	·	1.6µM	3.2µM
C/C(=N\NC(=O)COc1ccc(C(C)(C)C)cc1)c1ccc(-n2ccnc2)cc1	0.38µM	–	–	?	?	–
O=C(c1cnn2c1NC(=C1CC1)C=C2C(F)F)N(C1CCCCC1)C1CCCCC1	–	·	·	·	·	·
O=C1S/C(=C\C=C\c2ccco2)C(=O)N1c1ccccc1	?	–	–	–	?	?
Cc1nc(N)sc1C(=O)Nc1ccccc1	?	–	?	–	?	?
CCC(C)C(NC(N)=O)C(=O)Nc1ccc(C(=O)OC)cc1 (stereo not drawn)	–	–	–	–	–	–
O[C@@](CCN1CCCCC1)(c1ccccc1)C1CCCCC1	·	–	·	–	·	·
CCN(CC)CCN(Cc1cc2cc(C)c(C)cc2[nH]c1=O)C(=S)NCc1ccco1	23.9µM	–	–	·	–	–
COc1ccc(C(=O)Nc2ccc3ccccc3n2)cc1OC	13.5µM	·	?	·	2.82µM	2.82µM
COc1ccc(C(=O)NCC(c2cccnc2)N2CCN(c3ccccc3F)CC2)cc1OC (stereo not drawn)	–	·	·	·	·	·
CCCCNC(=O)CCCCCn1c(=O)[nH]c2ccccc2c1=O	–	·	·	·	·	·
O=C(Nc1ccc(-c2cn3ccccc3n2)cc1)c1cc(Br)ccc1O	·	–[7.66 µM]	·	–[9.22 µM]	·	·
CC[C@@H](C)[C@H](NC(=O)Cc1c(C)c2c(cc(C)c3c(C)coc32)oc1=O)C(=O)O	?	·	–	·	–[1.84 µM]	–
O=C(N/N=C\c1ccccc1)c1ccccc1-n1cccc1	–	–	–	–	–	–
CC(C)C(=O)Nc1ccc(-c2nc3ccccc3c(=O)o2)cc1	0.3µM	–	–	·	–	–
CCC(=O)/C=C1/Sc2ccccc2N1CC	–	–	–	–	–	–
COC(=O)c1ccccc1NC(=O)COc1ccccc1	?	–	–	–	–	–
Cc1c(-c2nsc(NC(=O)c3cccs3)n2)nnn1-c1ccc(Br)cc1	–	·	·	·	·	·
CC(=O)c1cc2c(cc1NS(=O)(=O)c1ccccc1)OCO2	–	–	16.4µM	–	–	–
CCOC(=O)c1ccccc1NC(=O)c1cn(CC)c2nc(C)ccc2c1=O	3.4µM	–	?	–	0.79µM	1µM
CCOC(=O)c1c(C)[nH]c(C)c1S(=O)(=O)N1CCC(C(=O)N2CCN(c3cccc(C)c3C)CC2)CC1	–	·	·	·	·	·
O=C(COCc1cc(-c2ccc3c(c2)OCO3)on1)Nc1cccnc1	21µM	·	–	·	–	–
O=C(Nc1ccc(Cl)cc1)N1CCN(c2ccccc2)CC1	?	–	–	–	–	–
COc1ccc(-c2nnc(SCC(=O)Oc3cccc(C)c3C)o2)cc1	–	·	·	·	·	·
O=c1cc(-c2ccc([N+](=O)[O-])cc2)nc2cc(-c3ccc(Cl)cc3)[nH]n12	?	–	–	–	–	–
SMILES	FLuc modulator	Luc counter	ELG1 genotoxic	SMN2 splice enh	Rab9 promoter act	NPC1 promoter act
CCn1cc(/C=C(\NC(=O)c2ccccc2F)C(=O)NCCCN2CCOCC2)c2ccccc21	–	·	–	·	–	–
COCCCNC(=O)c1cc(-c2cccnc2)nc2ccc(S(=O)(=O)N3CCC(C)CC3)cc12	–	·	·	·	·	·
O=C(O)c1cccc(N2C(=O)c3ccc(Oc4ccc(Cl)cc4)cc3C2=O)c1	7.6µM	·	–	·	–	–
CC(=O)c1cccc(NC(=S)NC(=O)c2cccc(Cl)c2)c1	21µM	–	?	?	3.5µM	?
CCOc1ccc(NC(=O)Cn2c(=O)n(-c3cccc(OC)c3)c(=O)c3c4c(sc32)CCCC4)cc1	–	·	·	–	·	·
COC(=O)c1c(NC(=O)c2ccc(C)o2)sc2c1CCCCC2	12µM	–	10.3µM	14.1µM	3.55µM	3.55µM
Cc1cc(Cl)ccc1OCc1nc(-c2ccc(-n3cccc3)cc2)no1	–	·	·	–	·	·
COc1cccc(CNC(=O)C2CCN(S(=O)(=O)c3ccc4c(c3)CCCN4C(C)=O)CC2)c1	–	·	·	·	·	·
O=C(NC1CC2CCCC(C1)N2C(=O)NC1CCCCC1)c1ccc(F)cc1 (stereo not drawn)	–	·	–	·	–	–
O=[N+]([O-])CC(=Nc1ccc(Cl)cc1)N/N=C\c1oc(O)c2ccccc12	12µM	–	–	–	?	?
O=C1c2ccccc2C(=O)N1c1cccc(-c2csc(Nc3ccc4c(c3)OCO4)n2)c1	2.1µM	–	–	?	–	–
CC(C)(C)c1nnc(NC(=O)Nc2ccc(Cl)cc2)s1	–	·	–	·	?	?
Cc1c(CC(=O)NCCCC(=O)O)c(=O)oc2cc3occ(-c4ccccc4)c3cc12	19µM	·	–	·	–	–
CC(C)Oc1ccc(C(=O)Nc2ccc(N(C)C)cc2)cc1	3.4µM	·	4.1µM	·	–	–
CC(C)Cn1c(/C=N/Nc2nc3ccccc3[nH]2)nc2ccccc21	?	–	?	–	–	–
COc1ccc(-c2nnc(SCC(C)C)o2)cc1	1.51µM	·	?	·	0.631µM	1µM
CC1CCc2c(C(=O)NCc3ccccn3)csc2C1 (stereo not drawn)	21.3µM	–	?	?	–	?
CC(C)c1ccc(/C=N/NC(=O)CC(=O)NCc2ccccc2)cc1	?	–	–	–	–	–
O=C(c1cc(COc2ccc(F)cc2F)on1)N1CC2C[C@@H]3CC1C[C@H](C2)C3	17µM	·	–	·	?	?
O=C(Nc1ccccc1)Nc1nnc(-c2cccs2)s1	–	–	–	?	?	?
CCOc1ccc(C(=O)NCCS(=O)(=O)N2CCN(c3cccc(Cl)c3)CC2)cc1	–	·	·	·	·	·
O=C(NC(=S)Nc1cccc([N+](=O)[O-])c1)c1ccco1	–	–	–	–	–	–
CCn1c(C)nc2cc(NC(=O)Nc3cccc(C(C)=O)c3)ccc21	1.51µM	·	–	·	?	2.82µM
CC(=O)c1cccc(OCc2cc(C(=O)N3CC4C[C@@H]5CC3C[C@H](C4)C5)no2)c1	?	·	–	·	–	–
COc1cc(SC)ccc1C(=O)Nc1ccc(S(=O)(=O)N2CCCC2)cc1	–	–	–	–	–	–
SMILES	FLuc modulator	Luc counter	ELG1 genotoxic	SMN2 splice enh	Rab9 promoter act	NPC1 promoter act
Cc1ccc(NC(=S)NNC(=O)c2cccc([N+](=O)[O-])c2)cc1Cl	19µM	·	–	·	–	–
Cc1ccn2cc(-c3cccc(S(=O)(=O)N4CCCC4)c3)nc2c1	12µM	·	–	·	–	–
COc1ccccc1-c1noc(-c2cccs2)n1	7.6µM	–	?	11µM	2.2µM	1.6µM
Cc1cc(=O)oc2cc(NC(=S)NNC(=O)c3c(Cl)cnn3C)ccc12	1.51µM	·	?	·	0.891µM	0.447µM
Cc1nncn1-c1ccc(C(=O)Nc2cc(F)ccc2F)cc1	–	·	·	·	·	·
CCn1c(=O)c2sccc2n2c(CCC(=O)N3CCN(c4ccccc4OC)CC3)nnc12	–	·	·	–	·	·
COc1ccc(CNC(=O)C(c2ccco2)N(C(=O)c2ccccn2)c2ccccc2)cc1 (stereo not drawn)	6.75µM	–	?	·	0.891µM	0.891µM
